Measured values: PubChem BioAssay (NCATS)
“And” between values parts separate entries of the source, which are not always exact repeats. Equal values may be shown once. Records with an inconclusive call do not appear. The source made the active and inactive calls. Unless noted, the call rests on the fitted dose curve; in most records, active means well fitted curve in either direction with a large enough effect (not every such curve was filed as active); inconclusive means small, poorly fitted or top-dose-only effect, or another doubt; inactive means flat fitted curve, though single readings scatter.

Experiments:
[1] = molecular target: Lysosomal acid glucosylceramidase (Homo sapiens) (UniProt P04062); assay: Glucocerebrosidase-p2 (AID 348; in the data active means potency below about 10 µM; further: potency means the concentration at half of the fitted maximal effect); conditions: purified GBA, blue fluorogenic substrate, 40 min
Chain of Lysosomal acid glucosylceramidase (Homo sapiens) (P04062 whole entry, looked up): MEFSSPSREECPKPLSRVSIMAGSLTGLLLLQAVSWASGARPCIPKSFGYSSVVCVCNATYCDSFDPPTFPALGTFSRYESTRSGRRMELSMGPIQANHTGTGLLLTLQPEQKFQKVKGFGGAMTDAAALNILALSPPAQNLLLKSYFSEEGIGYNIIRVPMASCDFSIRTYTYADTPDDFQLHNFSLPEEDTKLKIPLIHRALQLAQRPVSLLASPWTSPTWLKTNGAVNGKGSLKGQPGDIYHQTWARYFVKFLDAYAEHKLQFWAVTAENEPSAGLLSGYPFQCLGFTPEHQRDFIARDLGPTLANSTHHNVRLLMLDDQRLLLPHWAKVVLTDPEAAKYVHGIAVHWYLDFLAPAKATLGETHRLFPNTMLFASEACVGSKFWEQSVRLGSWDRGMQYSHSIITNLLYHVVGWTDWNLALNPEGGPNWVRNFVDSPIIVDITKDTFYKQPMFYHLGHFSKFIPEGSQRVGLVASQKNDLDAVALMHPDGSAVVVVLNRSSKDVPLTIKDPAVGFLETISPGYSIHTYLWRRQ
How it was run: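 Normal human glucocerebrosidase (0.2 nM) with blue fluorogenic substrate (80 uM final) in citrate/phosphate pH 5.9 with 10mM sodium taurocholate, 0.01% tween-20; 40 min RT, NaOH/glycine stop; fluorescence Ex 365/Em 440; AC50 from a titration from 0.6 nM upwards.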

[2] = AP1 Signaling Pathway (AID 357); conditions: ME-180 AP-1-bla reporter, EGF-induced, beta-lactamase ratio, 5 h; further: on the % scale 0 is the no-effect control and ±100 the full control effect
How it was run: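 Modulation of EGF-driven AP-1 transcription was assessed with a beta-lactamase reporter in ME-180 cells. Compound and EC50 EGF were co-incubated 5 hours at 37 °C before 2.5-hour CCF4 loading at room temperature and dual-emission reading.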

[3] = molecular target: Cytochrome P450 1A2 (Homo sapiens) (UniProt P05177); assay: p450-cyp1a2 (AID 410; calls by dose curve; further: potency means the concentration at half of the fitted maximal effect;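 on activity change, negative = inhibition: -100% = full effect of reference inhibitor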); conditions: recombinant CYP1A2, luciferin-ME demethylation, luminescence; series mostly up to 57 µM
Chain of Cytochrome P450 1A2 (Homo sapiens) (P05177 whole entry, looked up): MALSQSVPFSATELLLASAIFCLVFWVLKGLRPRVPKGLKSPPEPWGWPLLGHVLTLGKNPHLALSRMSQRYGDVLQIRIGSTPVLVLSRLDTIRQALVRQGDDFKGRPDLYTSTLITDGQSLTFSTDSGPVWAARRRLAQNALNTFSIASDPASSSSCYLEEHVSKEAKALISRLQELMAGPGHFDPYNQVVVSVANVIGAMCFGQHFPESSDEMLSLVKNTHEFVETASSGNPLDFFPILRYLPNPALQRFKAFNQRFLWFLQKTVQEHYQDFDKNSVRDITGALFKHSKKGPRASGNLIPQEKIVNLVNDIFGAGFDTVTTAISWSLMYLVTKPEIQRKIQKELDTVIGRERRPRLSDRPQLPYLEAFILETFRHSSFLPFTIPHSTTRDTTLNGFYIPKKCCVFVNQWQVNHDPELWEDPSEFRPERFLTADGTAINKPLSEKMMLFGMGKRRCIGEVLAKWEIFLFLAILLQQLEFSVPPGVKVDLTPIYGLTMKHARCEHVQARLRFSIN
How it was run: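 Read-out is luminescence from luciferin produced by CYP1A2 demethylation of Luciferin-ME (100uM, at Km). Detection reagent stopped the 60 min NADPH-dependent reaction; signals were normalized to 57 uM furafylline.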

[4] = NFAT Signaling Pathway (AID 444); conditions: Jurkat NFAT-bla M1, carbachol, beta-lactamase ratio, 5 h;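 further: carbachol stimulus at about its EC50 of 1 µM final; on the % scale 0 is the no-effect control and ±100 the full control effect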
How it was run: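 Jurkat cells carrying an NFAT-driven β-lactamase reporter and co-transfected muscarinic M1 receptor were treated with compound plus carbachol (1 uM final, an EC50 level) for 5 h at 37 °C. CCF4 loading followed for 1 h at RT; 460/530 nm ratio gave %activity.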

[5] = Stat Signaling Pathway (AID 446); conditions: ME-180 (cervical carcinoma) SIE beta-lactamase reporter, IL-6 stimulated, 5 h;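 further: ME-180 cervical cancer cells given 40 pM IL-6 alongside compound; SIE-controlled beta-lactamase reporter measured as 460/530 nm FRET emission ratio; on the % scale 0 is the no-effect control and ±100 the full control effect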
How it was run: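 Overnight-plated ME-180 cells bearing a STAT Inducible Element beta-lactamase reporter; 5 h co-exposure to compound and 40 pM IL-6; values normalized to 300 pM IL-6 and 125 nM JAK inhibitor controls.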

[6] = molecular target: Glucocorticoid receptor (Homo sapiens) (UniProt P04150); assay: GR-GFP Redistribution (AID 450;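 active means compounds whose dose series gives a full or clear partial fitted curve of increased nuclear translocation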; further: potency means the concentration at half of the fitted maximal effect); conditions: U2OS GR-GFP nuclear translocation, laser cytometry, 2 h
Chain of Glucocorticoid receptor (Homo sapiens) (P04150 whole entry, looked up, the tested form may be a part): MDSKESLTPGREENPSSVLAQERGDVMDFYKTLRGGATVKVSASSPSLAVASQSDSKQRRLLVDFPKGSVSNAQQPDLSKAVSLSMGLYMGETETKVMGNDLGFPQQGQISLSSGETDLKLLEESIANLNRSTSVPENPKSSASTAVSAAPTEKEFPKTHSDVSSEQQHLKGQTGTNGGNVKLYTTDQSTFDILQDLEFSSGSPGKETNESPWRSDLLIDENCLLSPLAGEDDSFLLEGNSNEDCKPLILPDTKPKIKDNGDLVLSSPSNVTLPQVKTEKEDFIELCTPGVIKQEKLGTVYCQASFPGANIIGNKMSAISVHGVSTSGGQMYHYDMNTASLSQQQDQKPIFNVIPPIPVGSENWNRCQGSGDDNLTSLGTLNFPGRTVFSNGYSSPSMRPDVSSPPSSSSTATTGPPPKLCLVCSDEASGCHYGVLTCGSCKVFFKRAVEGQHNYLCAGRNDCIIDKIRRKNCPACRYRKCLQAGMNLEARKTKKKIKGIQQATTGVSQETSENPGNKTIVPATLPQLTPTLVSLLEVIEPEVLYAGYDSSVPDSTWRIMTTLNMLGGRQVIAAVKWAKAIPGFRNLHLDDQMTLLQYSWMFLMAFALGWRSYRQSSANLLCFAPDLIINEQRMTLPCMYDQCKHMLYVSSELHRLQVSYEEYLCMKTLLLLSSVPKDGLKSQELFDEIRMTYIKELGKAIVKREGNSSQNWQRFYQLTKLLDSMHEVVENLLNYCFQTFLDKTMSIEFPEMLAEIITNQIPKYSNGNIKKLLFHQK

[7] = molecular target: Mitogen-activated protein kinase 10 (Mus musculus) (UniProt Q61831); assay: JNK3 AlphaScreen Assay (AID 530); conditions: JNK3 lysate, c-Jun phosphorylation; series mostly up to 57.1 µM;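 further: kinase came from lysate of stimulated human HepG2 cells; signal reports phosphorylation of biotinylated GST-cJun 1-79 at Ser73 with 10 µM ATP; on the % scale 0 is the no-effect control and ±100 the full control effect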
How it was run: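 Biotinylated GST-cJun(1-79) served as substrate for JNK3 in HepG2 lysates stimulated with IL-1beta and TNF-alpha. ATP was 10 uM final, pH 7.6. Ser73 phosphorylation was quantified by AlphaScreen (680 nm excitation).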

[8] = molecular target: Glucocorticoid receptor (Homo sapiens) (UniProt P04150); assay: GR-EFC Redistribution (AID 451; calls by dose curve; further: potency means the concentration at half of the fitted maximal effect); conditions: CHO-K1 GR-EFC translocation, beta-gal luminescence, 2 h
How it was run: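 CHO-K1 cells stably expressing nuclear-localized β-gal enzyme acceptor and GR fused C-terminally to the enzyme donor fragment; ligand-driven nuclear translocation restores β-gal by complementation. Compounds titrated up to 46 uM final, 2 h at 37 °C; luminescence read.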

[9] = Cell Viability - BJ (AID 421; calls by dose curve;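 further: potency means the concentration at half of the fitted maximal effect; cells exposed to compound for 40 hours at 37 °C before readout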); conditions: BJ fibroblast viability, qHTS
How it was run: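 Quantitative HTS: ATP depletion in BJ cells after 40 hr compound exposure in complete culture medium, detected with CellTiter-Glo; AC50 from standard Hill fits.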

[10] = Cell Viability - Jurkat (AID 426;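 active means dose-dependent loss of cell ATP signal giving a full or clear fitted curve, ranked by lower potency value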;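 further: potency means the concentration at half of the fitted maximal effect; cells exposed to compound for 40 hours at 37 °C before ATP read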); conditions: qHTS
How it was run: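 Cytotoxicity was scored as loss of cellular ATP, measured by luciferase-based luminescence, in Jurkat clone E6-1 cells after 40 h compound treatment; tamoxifen and doxorubicin served as positive controls.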

[11] = Cell Viability - Hek293 (AID 427;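 active means compounds whose dose-response curve shows a full or clear partial loss of cell viability, called from curve shape rather than a numeric limit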;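 further: potency means the concentration at half of the fitted maximal effect; cells exposed to compound for 40 hours at 37 °C before reading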); conditions: qHTS
How it was run: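 AC50 values derive from Hill-modelled concentration-response of ATP-based luminescence, normalized between DMSO-only and 100 uM tamoxifen controls. Cells were exposed in complete culture medium for 40 hr at 37 °C before detection.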

[12] = Cell Viability - HepG2 (AID 433; calls by dose curve;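 further: potency means the concentration at half of the fitted maximal effect; potency for ATP loss meaning cytotoxicity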); conditions: qHTS
How it was run: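 Read-out is luciferase-based quantitation of cellular ATP as a measure of viable HepG2 cells after 40 h treatment at 37 °C. Signal decrease is scaled between DMSO-only and 100 uM tamoxifen controls, with AC50 fitted by the Hill equation.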

[13] = Cell Viability - MRC5 (AID 434; calls by dose curve;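 further: potency means the concentration at half of the fitted maximal effect; cells exposed to compound for 40 hours at 37 °C; potency reflects cytotoxicity seen as loss of intracellular ATP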); conditions: MRC5 lung fibroblast viability, qHTS
How it was run: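 Decrease in intracellular ATP, quantified by luciferase light output, reflects compound toxicity toward MRC5 cells exposed for 40 hr in complete culture medium. Concentration-response curves, scaled between DMSO and 100 uM tamoxifen, gave AC50 values.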

[14] = Cell Viability - SK-N-SH (AID 435; calls by dose curve;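 further: potency means the concentration at half of the fitted maximal effect; compound exposure lasted 40 h at 37 °C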); conditions: SK-N-SH neuroblastoma cell viability qHTS
How it was run: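 Luminescent ATP signal served as the viability read-out after 40 hours of compound treatment of human neuroblastoma SK-N-SH cells. Concentration-response data, scaled between DMSO and 100 uM tamoxifen, gave AC50 values by standard Hill modeling.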

[15] = Cell Viability - N2a (AID 540; active means well fitted curve in the direction sought with a large enough effect; an effect the other way counts as inactive or inconclusive;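 further: potency means the concentration at half of the fitted maximal effect; cells exposed to compound for 40 h at 37 °C; nearly all actives have a fitted effect of over 45% in size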); conditions: N2a mouse neuroblastoma cell viability; activity change, negative = cytotoxicity: at 92.2 µM (top of the series)
How it was run: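 In this qHTS cytotoxicity screen, ATP-dependent luciferase luminescence reports viable N2a cells after a 40 hr compound exposure in complete culture medium. Potencies are AC50 values from standard Hill equation fits.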

[16] = Cell Viability - NIH 3T3 (AID 541; active means well fitted curve in the direction sought with a large enough effect; an effect the other way counts as inactive or inconclusive; further: potency means the concentration at half of the fitted maximal effect; nearly all actives have a fitted effect of over 25% in size); conditions: NIH 3T3 cell viability, qHTS; activity change, negative = cytotoxicity: at 92.2 µM (top of the series)
How it was run: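 In this cytotoxicity screen, acute toxicity is scored as an ATP drop measured by CellTiter-Glo in NIH 3T3 fibroblasts following a 40 hr, 37 °C incubation with compound.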

[17] = Cell Viability - HUV-EC-C (AID 542; active means well fitted curve in the direction sought with a large enough effect; an effect the other way counts as inactive or inconclusive; further: potency means the concentration at half of the fitted maximal effect; nearly all actives have a fitted effect of over 35% in size); conditions: HUV-EC-C endothelial cell viability, qHTS; series mostly up to 92.2 µM
How it was run: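 Concentration-dependent ATP loss in HUV-EC-C cells is the measure. Exposure lasts 40 hr at 37 °C; luminescence follows CellTiter-Glo addition, and Hill fits give AC50.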

[18] = Cell Viability - H-4-II-E (AID 543; active means well fitted curve in the direction sought with a large enough effect; an effect the other way counts as inactive or inconclusive; further: potency means the concentration at half of the fitted maximal effect; nearly all actives have a fitted effect of over 35% in size); conditions: H-4-II-E rat hepatoma viability; series mostly up to 92.2 µM
How it was run: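 AC50 from Hill-modelled qHTS concentration-response curves. H-4-II-E rat hepatoma cells in complete medium, 40 hr exposure at 37 °C, viability by CellTiter-Glo ATP luminescence.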

[19] = Cell Viability - SH-SY5Y (AID 544; active means well fitted curve in the direction sought with a large enough effect; an effect the other way counts as inactive or inconclusive; further: potency means the concentration at half of the fitted maximal effect; nearly all actives have a fitted effect of over 55% in size); conditions: SH-SY5Y neuroblastoma cell viability; viability change, negative = cytotoxic: at 92.2 µM (top of the series)
How it was run: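 Quantitative HTS in SH-SY5Y neuroblastoma cells, 40 hr treatment at 37 °C, ATP content by luciferase luminescence; AC50 from Hill fits.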

[20] = Cell Viability - Renal Proximal Tubule (AID 545; active means well fitted curve in the direction sought with a large enough effect; an effect the other way counts as inactive or inconclusive; further: potency means the concentration at half of the fitted maximal effect; nearly all actives have a fitted effect of over 40% in size); conditions: renal proximal tubule cells viability, primary cells of rat origin; activity change, negative = cytotoxicity: at 91.7 µM (top of the series)
How it was run: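 Luminescent ATP signal (CellTiter-Glo) served as the viability read-out after 40 hr compound exposure of freshly isolated rat proximal tubule cells at 37 °C. Concentration-dependent ATP loss was fitted with the Hill equation to give AC50.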

[21] = at 38 µM (top of the series) unless noted

O=C(O)CC[C@@H](C(=O)O)N1C(=O)c2ccccc2C1=O
inactive: Potency [1] > 11.4 µM | activity change, negative = inhibition ([2]; at 7.69 µM (top of the series)) -7.49% | activity change, negative = inhibition ([2]; at 38 µM (top of the series)) 3.98% | Potency [3] | activity change, negative = inhibition ([4]; at 7.69 µM (top of the series)) 15.2% | activity change, negative = inhibition ([4]; at 38 µM (top of the series)) -1.84% | activity, negative = inhibition ([5]; at 7.69 µM (top of the series)) 3.89% | activity, negative = inhibition ([5]; at 38 µM (top of the series)) 0.0495% | Potency [6] > 46 µM | Potency [7]

O=C(Nc1cccc(C(=O)Nc2ccc(S(=O)(=O)O)c3cc(S(=O)(=O)O)cc(S(=O)(=O)O)c23)c1)Nc1cccc(C(=O)Nc2ccc(S(=O)(=O)O)c3cc(S(=O)(=O)O)cc(S(=O)(=O)O)c23)c1
inactive: activity change, negative = inhibition ([2]; at 38 µM (top of the series)) -2.72% | Potency [3] | activity change, negative = inhibition [4, 21] 4.75% | activity, negative = inhibition ([5]; at 38 µM (top of the series)) -0.505% | Potency [6] > 46 µM

COc1cccc(C(=O)NCCN2CCN(c3ccc(Cl)cc3)CC2)c1
active: Potency [3] 12.6 µM
inactive: activity change, negative = inhibition ([2]; at 38 µM (top of the series)) -7.5% | activity change, negative = inhibition [4, 21] 2.58% | activity, negative = inhibition ([5]; at 38 µM (top of the series)) 0.921% | Potency [6] > 46 µM | Potency [8] > 46 µM

O=C(c1cc(O)c(O)c([N+](=O)[O-])c1)c1ccccc1F
inactive: activity change, negative = inhibition ([2]; at 38 µM (top of the series)) -17.8% | Potency [3] | activity change, negative = inhibition [4, 21] 0.576% | activity, negative = inhibition ([5]; at 38 µM (top of the series)) -12.2% | Potency [6] > 46 µM | Potency [8] > 46 µM

CN(C)C(N)=NCCC[C@H](N)C(=O)O
inactive: activity change, negative = inhibition ([2]; at 38 µM (top of the series)) 3.1% | Potency [3] | activity change, negative = inhibition [4, 21] -0.969% | activity, negative = inhibition ([5]; at 38 µM (top of the series)) -11.7% | Potency [6] > 46 µM | Potency [8] > 46 µM | Potency [7]

NCCCS(=O)(=O)O
inactive: activity change, negative = inhibition ([2]; at 38 µM (top of the series)) -1.95% | Potency [3] | activity change, negative = inhibition [4, 21] 29% | activity, negative = inhibition ([5]; at 38 µM (top of the series)) -2.17% | Potency [6] > 46 µM | Potency [8] > 46 µM | Potency [7]

CNCC[C@H](Oc1ccc(C(F)(F)F)cc1)c1ccccc1
active: Potency [3] 20 µM and 5.01 µM and 31.6 µM
inactive: activity change, negative = inhibition ([2]; at 17.2 µM (top of the series)) 21.4% | activity change, negative = inhibition ([2]; at 38 µM (top of the series)) 29.8% and 23.7% | activity change, negative = inhibition [4, 21] -28% and -21.6% and -27.9% | activity, negative = inhibition ([5]; at 17.2 µM (top of the series)) -1.77% | activity, negative = inhibition ([5]; at 38 µM (top of the series)) -30.6% and 21.5% | Potency [7]

CN(C)c1ccc(C(=C2C=CC(=[N+](C)C)C=C2)c2ccccc2)cc1
inactive: Potency [1] > 11.4 µM | activity change, negative = inhibition ([2]; at 7.69 µM (top of the series)) 0.139% | Potency [6] > 46 µM | activity change, negative = inhibition [7] -22.8% [at 11.4 µM]
active: Potency [9] 1.14 µM | Potency [10] 0.0233 µM | Potency [11] 0.244 µM | Potency [12] 0.494 µM | Potency [13] 0.458 µM | Potency [14] 0.052 µM | Potency [15] 0.0316 µM | Potency [16] 0.2 µM | Potency [17] 6.31 µM | Potency [18] 0.0794 µM | Potency [19] 0.1 µM | Potency [20] 0.2 µM
